Data on seven molecules can be found in PubChem BioAssay (EPA / NIEHS).

By AC50 is commonly meant the concentration giving half of the maximal activity seen.

Test [1] is described as follows: ATG_PBREM_CIS: Attagene CIS-FACTORIAL HepG2 Assay for human Phenobarbital-responsive Enhancer Module (PBREM) (AID 2282955). As to conditions: HepG2 PBREM cis-reporter, Attagene multiplexed transcription; actives raise or lower the signal. In outline:
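HepG2 cells transiently transfected with multiple cis-regulated reporter transcription units; endogenous factor activity at the PBREM element measured as reporter mRNA 24 h after dosing, via RT-PCR and capillary electrophoresis of fluorescent fragments; bidirectional fitting versus DMSO.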

The target of test [2] is Paired box protein Pax-6 (Homo sapiens) (UniProt P26367). The test can be described thus: ATG_Pax6_CIS: Attagene CIS-FACTORIAL HepG2 Assay for human Paired Box 6 (PAX6) (AID 2282956). The following applies: HepG2 CIS-FACTORIAL PAX6 reporter transcription, RNA readout; actives raise or lower the signal. In a few lines:
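Read-out is reporter transcript level, measured by RT-PCR with fluorescent primer extension and capillary electrophoresis after 24 h dosing of transfected HepG2 cells. Activity in either direction fitted relative to DMSO control.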

Test [3] in a line: ATG_PXRE_CIS: Attagene CIS-FACTORIAL HepG2 Assay for human Pregnane X Receptor Element (PXRE) (AID 2282957). The following applies: HepG2 Attagene CIS-FACTORIAL PXRE reporter, mRNA; actives raise or lower the signal. In outline:
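Endogenous transcription factor activity in HepG2 was gauged through induction of reporter mRNA driven by a cis-regulating promoter element, sampled 24 h post-treatment. Activity was fitted in both directions against DMSO negative control.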

The nature of test [4]: ATG_RORE_CIS: Attagene CIS-FACTORIAL HepG2 Assay for human RAR-related Orphan Receptor Element (RORE) (AID 2282959). As to conditions: HepG2 Attagene cis-factorial RORE reporter, mRNA; actives raise or lower the signal. In outline: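 HepG2 cells transiently transfected with multiple cis-element reporter transcription units, exposed to chemical for 24 h. Reporter mRNA quantified by RT-PCR, 6-FAM primer-extension labeling, HpaI digestion and capillary electrophoresis; bidirectional fit versus DMSO baseline.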

Test [5] in a line: ATG_Sox_CIS: Attagene CIS-FACTORIAL HepG2 Assay for human SRY-box transcription factor (SOX) (AID 2282960). The following applies: HepG2 Attagene cis-factorial SOX reporter, mRNA; actives raise or lower the signal. In outline:
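HepG2 cells transiently transfected with cis-element-driven multiple reporter transcription units, dosed 24 h; reporter mRNA measured by RT-PCR, FAM labelling, HpaI digestion and capillary electrophoresis. Bidirectional fit versus DMSO baseline.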

For test [6], the target named is Transcription factor Sp1 (Homo sapiens) (UniProt P08047). In words: ATG_Sp1_CIS: Attagene CIS-FACTORIAL HepG2 Assay for human Specificity Protein 1 (Sp1) (AID 2282961). The following applies: HepG2 Sp1 cis-reporter transcription, actives raise or lower the signal. In outline: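 HepG2 cells transiently transfected with multiple reporter transcription units driven by cis-regulatory elements; Sp1-responsive reporter mRNA measured 24 h after dosing by RT-PCR and capillary electrophoresis fluorescence, fitted bidirectionally against DMSO baseline.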

The nature of test [7]: ATG_SREBP_CIS: Attagene CIS-FACTORIAL HepG2 Assay for human Sterol Regulatory Element Binding (SREBP) (AID 2282962). As to conditions: HepG2 Attagene cis-factorial SREBP reporter, mRNA; actives raise or lower the signal. In outline:
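Endogenous SREBP activity read as cis-element-driven reporter transcript in transiently transfected HepG2, 24 h post-dosing; quantified via RT-PCR plus capillary electrophoresis of fluorescent fragments. Gain or loss of signal fitted relative to DMSO baseline.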

Test [8] concerns the target Signal transducer and activator of transcription 3 (Homo sapiens) (UniProt P40763). The test can be described thus: ATG_STAT3_CIS: Attagene CIS-FACTORIAL HepG2 Assay for human Signal Transducer and Activator of Transcription 3 (STAT3) (AID 2282963). As to conditions: HepG2, Attagene cis-factorial STAT3 reporter transcription; actives raise or lower the signal. In a few lines: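 Readout is reporter transcript quantified by RT-PCR and capillary electrophoresis, with 6-FAM primer extension and HpaI digestion. Total RNA is taken 24 h after dosing transiently transfected HepG2 carrying cis-regulated reporter units. Bidirectional fit against DMSO.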

A short description of test [9]: ATG_TA_CIS: Attagene CIS-FACTORIAL HepG2 Assay for human TA Basal Promoter (AID 2282964). As to conditions: HepG2 Attagene CIS-factorial TA basal promoter reporter; actives raise or lower the signal. In outline: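 Read-out: fluorescent reporter-transcript fragments resolved by capillary electrophoresis after RT-PCR and HpaI digestion. Source: HepG2 cells carrying transiently transfected multi-reporter cis constructs, treated 24 h. Endpoint fitted bidirectionally relative to DMSO.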

The nature of test [10]: ATG_TCF_b_cat_CIS: Attagene CIS-FACTORIAL HepG2 Assay for human T-Cell-Factor with beta-catenin (TCF/b-cat) (AID 2282965). As to conditions: HepG2 TCF/beta-catenin cis-reporter transcription, actives raise or lower the signal. In a few lines: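 Measured: reporter mRNA in HepG2 transiently transfected with cis-promoter reporter units, 24 h after chemical addition. Fitting was bidirectional, DMSO as negative control.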

Test [11] can be described thus: ATG_TAL_CIS: Attagene CIS-FACTORIAL HepG2 Assay for human TAL Basal Promoter (AID 2282966).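 Further: background control endpoint measuring basal TAL promoter reporter mRNA not a specific factor.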 The following applies: HepG2 Attagene cis-factorial TAL promoter reporter; actives raise or lower the signal. In outline: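 Endogenous transcription-factor activity is sensed in HepG2 cells through transfected cis-promoter reporter constructs. After 24 h dosing, reporter transcripts are quantified by RT-PCR and capillary electrophoresis. Gain or loss of signal is fitted relative to DMSO.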

Test [12] is described as follows: ATG_TGFb_CIS: Attagene CIS-FACTORIAL HepG2 Assay for human Transforming Growth Factor (TGF) (AID 2282967). As to conditions: HepG2 Attagene CIS TGFb reporter, mRNA transcription; actives raise or lower the signal. In outline:
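Transient MRTU transfection of HepG2 (FuGene 6). Dose 24 h. TriZol RNA, oligo(dT) RT, PCR, 6-FAM primer extension, HpaI cut, CE. Bidirectional fit, DMSO = baseline.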

The nature of test [13]: ATG_VDRE_CIS: Attagene CIS-FACTORIAL HepG2 Assay for human Vitamin D Receptor Element (VDRE) (AID 2282968). The following applies: HepG2 VDRE cis-reporter transcription, actives raise or lower the signal. In a few lines:
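Readout is VDRE-driven reporter mRNA reflecting endogenous factor activity in human HepG2 cells, sampled 24 h post-dose. Quantification used labelled RT-PCR products separated by capillary electrophoresis; bidirectional analysis relative to DMSO.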

Test [14] deals with Estrogen receptor (Homo sapiens) (UniProt P03372). The test can be described thus: ATG_ERa_TRANS: Attagene TRANS-FACTORIAL HepG2 Assay for human Estrogen Receptor alpha (ERa) (AID 2282970; active means hit-call score of the fitted dose curve at least 0.9, where 1 is the maximum). As to conditions: HepG2 Attagene TRANS ERa GAL4 reporter, mRNA. In outline:
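Transfected HepG2 cells carrying GAL4-UAS-driven reporter units were dosed for 24 hours. Total RNA was reverse-transcribed, reporter sequences PCR-amplified, FAM-labelled, HpaI-digested and resolved by capillary electrophoresis. Increases over DMSO control defined activity.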

In test [15] the target is X-box-binding protein 1 (Homo sapiens) (UniProt P17861). In words: ATG_Xbp1_CIS: Attagene CIS-FACTORIAL HepG2 Assay for human X-box Binding Protein 1 (XBP1) (AID 2282972). The following applies: HepG2 XBP1 cis-element reporter, Attagene multiplex; actives raise or lower the signal. In a few lines: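 Reporter transcripts were quantified by RT-PCR with fluorescent primer extension and capillary electrophoresis after 24 h chemical exposure. Cells: transiently transfected HepG2 carrying cis-regulated reporter constructs; data fitted bidirectionally relative to DMSO.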

The nature of test [16]: ATG_M_19_TRANS: Attagene TRANS-FACTORIAL HepG2 Assay for M19 Transcription Factor (Internal Marker) (AID 2282974; active means hit-call score of the fitted dose curve at least 0.9, where 1 is the maximum). The following applies: HepG2 Attagene TRANS-FACTORIAL M19 internal marker reporter. In outline: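 HepG2 cells transiently transfected with multiple GAL4-UAS reporter transcription units were exposed to chemicals for 24 h. Reporter mRNA was read by RT-PCR, 6-FAM primer extension, HpaI digestion and capillary electrophoresis; gain of signal fitted relative to DMSO.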

Test [17] has as its target Nuclear receptor subfamily 1 group I member 3 (Homo sapiens) (UniProt Q14994). The test can be described thus: ATG_CAR_TRANS: Attagene TRANS-FACTORIAL HepG2 Assay for human Constitutive Androstane Receptor (CAR) (AID 2282969; active means hit-call score of the fitted dose curve at least 0.9, where 1 is the maximum;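 further: activators raise reporter mRNA above DMSO so AC50 marks induction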). The following applies: HepG2 Attagene TRANS-FACTORIAL CAR reporter. In outline:
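Signal is reporter mRNA induction relative to DMSO, measured 24 h after dosing by RT-PCR with fluorescent primer extension and capillary electrophoresis. Human HepG2 liver cells carried transiently transfected chimeric NR-Gal4/GAL4-UAS reporter constructs.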

Test [18] can be described thus: ATG_GAL4_TRANS: Attagene TRANS-FACTORIAL HepG2 Assay for GAL4 (Internal Marker) (AID 2282976; active means hit-call score of the fitted dose curve at least 0.9, where 1 is the maximum). As to conditions: HepG2 Attagene TRANS GAL4 internal marker reporter. In a few lines: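 Fluorescence from capillary electrophoresis of labelled RT-PCR products quantifies reporter mRNA induction after 24 h dosing of HepG2 cells carrying transfected GAL4-UAS reporter transcription units. Vehicle DMSO serves as baseline.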

The target of test [19] is Steroid hormone receptor ERR1 (Homo sapiens) (UniProt P11474). The test can be described thus: ATG_ERRa_TRANS: Attagene TRANS-FACTORIAL HepG2 Assay for human Estrogen-Related Receptor alpha (ERRa) (AID 2282971; active means hit-call score of the fitted dose curve at least 0.9, where 1 is the maximum). As to conditions: HepG2 Attagene TRANS reporter, ERRa transactivation. In a few lines: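 HepG2 cells were transiently transfected with multiple GAL4-UAS reporter units, then dosed with compound for 24 h. Total RNA was reverse-transcribed, reporter cDNA PCR-amplified and fluorescently labelled, and fragments resolved by capillary electrophoresis; induction was compared with DMSO.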

Results filed as inconclusive are left out. The source made the active and inactive calls. How the source made its calls, unless noted: active means hit-call score of the fitted dose curve at least 0.9, where 1 is the maximum; inactive means score below 0.9.

Chain of Transcription factor Sp1 (Homo sapiens) (P08047 whole entry, looked up): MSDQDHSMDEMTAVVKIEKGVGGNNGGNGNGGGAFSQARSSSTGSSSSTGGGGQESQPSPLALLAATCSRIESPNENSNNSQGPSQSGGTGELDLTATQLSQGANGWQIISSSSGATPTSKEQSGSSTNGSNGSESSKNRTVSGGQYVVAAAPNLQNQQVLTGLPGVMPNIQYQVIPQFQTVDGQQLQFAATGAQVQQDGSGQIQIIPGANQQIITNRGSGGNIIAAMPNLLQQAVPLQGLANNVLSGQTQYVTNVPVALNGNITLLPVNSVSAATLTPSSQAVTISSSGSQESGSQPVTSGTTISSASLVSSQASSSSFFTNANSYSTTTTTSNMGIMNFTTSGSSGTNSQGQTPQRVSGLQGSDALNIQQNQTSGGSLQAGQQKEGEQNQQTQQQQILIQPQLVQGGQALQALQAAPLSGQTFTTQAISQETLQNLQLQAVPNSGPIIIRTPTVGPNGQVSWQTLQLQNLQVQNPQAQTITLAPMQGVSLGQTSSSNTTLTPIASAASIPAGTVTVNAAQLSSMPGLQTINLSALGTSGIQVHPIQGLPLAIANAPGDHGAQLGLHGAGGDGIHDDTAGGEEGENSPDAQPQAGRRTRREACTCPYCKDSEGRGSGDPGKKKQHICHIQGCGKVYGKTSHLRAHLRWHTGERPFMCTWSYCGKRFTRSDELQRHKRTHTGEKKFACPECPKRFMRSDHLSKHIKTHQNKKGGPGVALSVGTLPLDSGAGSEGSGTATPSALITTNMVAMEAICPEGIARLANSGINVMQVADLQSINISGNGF
Chain of X-box-binding protein 1 (Homo sapiens) (P17861 whole entry, looked up): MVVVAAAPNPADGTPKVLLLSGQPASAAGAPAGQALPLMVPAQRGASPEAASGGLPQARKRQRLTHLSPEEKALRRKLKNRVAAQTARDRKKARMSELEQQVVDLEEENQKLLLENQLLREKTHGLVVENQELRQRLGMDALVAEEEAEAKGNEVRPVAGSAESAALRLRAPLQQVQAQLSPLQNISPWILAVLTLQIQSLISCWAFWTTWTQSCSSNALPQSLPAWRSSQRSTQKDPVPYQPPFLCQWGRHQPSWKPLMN
Chain of Estrogen receptor (Homo sapiens) (P03372 whole entry, looked up, the tested form may be a part): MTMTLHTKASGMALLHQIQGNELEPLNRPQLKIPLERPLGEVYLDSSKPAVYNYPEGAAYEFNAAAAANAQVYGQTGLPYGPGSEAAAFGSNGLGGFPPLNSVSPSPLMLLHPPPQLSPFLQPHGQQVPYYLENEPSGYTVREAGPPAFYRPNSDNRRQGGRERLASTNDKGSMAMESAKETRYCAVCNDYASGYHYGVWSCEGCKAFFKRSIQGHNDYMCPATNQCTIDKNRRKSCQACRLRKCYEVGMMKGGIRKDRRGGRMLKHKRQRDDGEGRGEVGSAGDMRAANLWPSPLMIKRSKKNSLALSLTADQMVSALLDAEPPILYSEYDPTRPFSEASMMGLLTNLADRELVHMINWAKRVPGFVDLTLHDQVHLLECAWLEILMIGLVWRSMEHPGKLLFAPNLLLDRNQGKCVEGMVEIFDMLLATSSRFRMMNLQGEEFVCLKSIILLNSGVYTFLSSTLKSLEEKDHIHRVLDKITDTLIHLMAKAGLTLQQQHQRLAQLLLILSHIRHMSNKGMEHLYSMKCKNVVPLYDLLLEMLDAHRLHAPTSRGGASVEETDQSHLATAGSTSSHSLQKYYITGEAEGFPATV
Chain of Signal transducer and activator of transcription 3 (Homo sapiens) (P40763 whole entry, looked up): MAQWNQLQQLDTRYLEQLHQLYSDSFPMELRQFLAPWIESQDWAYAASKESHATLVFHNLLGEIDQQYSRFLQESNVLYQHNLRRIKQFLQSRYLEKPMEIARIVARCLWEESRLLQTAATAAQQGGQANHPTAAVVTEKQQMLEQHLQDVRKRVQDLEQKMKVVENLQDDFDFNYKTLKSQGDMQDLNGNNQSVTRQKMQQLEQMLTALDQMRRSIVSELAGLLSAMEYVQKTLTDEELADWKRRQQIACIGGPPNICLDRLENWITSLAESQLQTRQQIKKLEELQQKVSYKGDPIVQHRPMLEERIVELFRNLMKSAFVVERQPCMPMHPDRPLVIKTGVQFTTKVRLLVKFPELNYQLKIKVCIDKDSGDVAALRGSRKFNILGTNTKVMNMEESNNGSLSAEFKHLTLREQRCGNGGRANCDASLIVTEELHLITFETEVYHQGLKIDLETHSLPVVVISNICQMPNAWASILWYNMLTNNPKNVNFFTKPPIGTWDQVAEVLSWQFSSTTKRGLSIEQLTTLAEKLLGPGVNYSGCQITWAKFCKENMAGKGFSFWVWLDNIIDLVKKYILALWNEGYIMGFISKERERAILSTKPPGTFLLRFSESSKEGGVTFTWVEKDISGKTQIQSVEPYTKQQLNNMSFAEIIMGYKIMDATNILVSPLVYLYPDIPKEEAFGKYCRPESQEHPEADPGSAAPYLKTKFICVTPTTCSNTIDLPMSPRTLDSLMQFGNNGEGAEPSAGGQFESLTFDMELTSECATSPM
Chain of Paired box protein Pax-6 (Homo sapiens) (P26367 whole entry, looked up): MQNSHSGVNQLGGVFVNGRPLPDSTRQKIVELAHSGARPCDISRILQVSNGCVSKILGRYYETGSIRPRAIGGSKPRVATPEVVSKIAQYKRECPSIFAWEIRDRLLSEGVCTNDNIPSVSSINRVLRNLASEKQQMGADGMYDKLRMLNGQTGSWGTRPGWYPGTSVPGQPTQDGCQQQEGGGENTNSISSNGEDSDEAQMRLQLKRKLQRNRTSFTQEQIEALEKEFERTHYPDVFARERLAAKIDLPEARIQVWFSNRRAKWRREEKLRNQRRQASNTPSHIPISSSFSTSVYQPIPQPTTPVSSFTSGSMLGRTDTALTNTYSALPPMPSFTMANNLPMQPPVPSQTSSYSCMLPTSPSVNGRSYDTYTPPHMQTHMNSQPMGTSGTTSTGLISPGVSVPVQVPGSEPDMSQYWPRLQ
Chain of Nuclear receptor subfamily 1 group I member 3 (Homo sapiens) (Q14994 whole entry, looked up, the tested form may be a part): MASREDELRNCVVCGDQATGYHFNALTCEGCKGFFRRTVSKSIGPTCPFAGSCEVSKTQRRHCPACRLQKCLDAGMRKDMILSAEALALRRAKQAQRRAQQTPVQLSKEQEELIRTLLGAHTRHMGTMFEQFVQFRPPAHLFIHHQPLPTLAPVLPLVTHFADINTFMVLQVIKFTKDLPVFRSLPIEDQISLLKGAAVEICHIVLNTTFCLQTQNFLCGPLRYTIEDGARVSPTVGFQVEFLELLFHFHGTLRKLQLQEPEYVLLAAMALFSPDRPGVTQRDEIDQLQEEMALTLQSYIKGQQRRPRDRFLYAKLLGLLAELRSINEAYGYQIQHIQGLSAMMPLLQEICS
Chain of Steroid hormone receptor ERR1 (Homo sapiens) (P11474 whole entry, looked up, the tested form may be a part): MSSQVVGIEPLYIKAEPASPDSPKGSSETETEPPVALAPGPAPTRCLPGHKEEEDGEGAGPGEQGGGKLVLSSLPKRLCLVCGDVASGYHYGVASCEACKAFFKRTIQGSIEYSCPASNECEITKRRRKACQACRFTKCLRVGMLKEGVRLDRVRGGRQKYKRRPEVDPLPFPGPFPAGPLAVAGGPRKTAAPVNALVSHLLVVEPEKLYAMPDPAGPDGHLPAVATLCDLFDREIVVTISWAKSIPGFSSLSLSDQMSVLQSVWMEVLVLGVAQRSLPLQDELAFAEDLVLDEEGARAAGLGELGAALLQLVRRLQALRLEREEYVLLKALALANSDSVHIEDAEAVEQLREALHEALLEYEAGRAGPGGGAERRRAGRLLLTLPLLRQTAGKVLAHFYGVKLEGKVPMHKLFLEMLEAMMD

`C[Si](C)(C)N[Si](C)(C)C`: the outcome in [1], in test [2], in [3], in test [4], in test [5] and in test [6] was inactive. Also, the molecule was called inactive in test [7], in [8], in test [9], in [10], in test [11] and in test [12]. Moreover, the molecule was classed as inactive in test [13], in test [14] and in test [15].
As for `CC(=O)c1ccccc1O`, the outcome in [1], in [2], in test [3], in test [4], in test [5] and in test [6] was inactive. Besides, the outcome in test [7], in test [8], in test [9], in [10], in test [11] and in test [12] was inactive. Besides, the molecule was classed as inactive in test [13], in test [14], in test [15] and in [16].
With `CC(C)=CCCC(C)=CC#N`, the result in test [1], in test [2], in test [4], in [5], in test [6] and in test [7] was inactive. Also, the call in test [8], in test [9], in test [10], in test [11], in test [12] and in [13] was inactive. For the same molecule, the molecule was called inactive in [17], in [14], in test [15], in test [16] and in test [18]. Further, the concentration at half-maximal activity (AC50) in [3] was 25.5 µM (active).
Take `CC(Cl)COP(=O)(OCC(C)Cl)OCC(C)Cl` (stereo unspecified): the result in test [1], in test [2], in [4], in test [5], in [6] and in [7] was inactive. Also, the molecule was called inactive in test [8], in test [9], in test [10], in test [11], in test [12] and in test [17]. Also, the call in test [14], in test [19], in [15], in test [16] and in test [18] was inactive. Also, the AC50 in test [3] is 4.13 µM (active); in [13], 3.75 µM (active).
On to `Clc1cc(Cl)c(Cl)c(Cl)c1Cl`, for which the AC50 in test [1] is 66.2 µM (active); in [3], 27.6 µM (active); in [12], 100 µM (active); in [13] it was 56.2 µM (active); in test [14] it was 27 µM (active). Moreover, the outcome in test [2], in test [4], in test [5], in [6], in test [7] and in test [8] was inactive. Also, the call in test [9], in test [10], in [11], in test [17], in test [15] and in [18] was inactive.
On to `C1CNCCN1`, for which the result in test [1], in test [2], in test [3], in test [4], in [5] and in test [6] was inactive. Besides, the molecule was classed as inactive in test [7], in test [8], in test [9], in [10], in [11] and in test [13]. Also, the outcome in test [14], in test [15] and in test [18] was inactive.
In the case of `CC(C)CO`, the result in [1], in test [2], in [3], in test [4], in test [5] and in test [6] was inactive. Besides, the molecule was classed as inactive in [7], in test [8], in [9], in test [10], in [11] and in test [13]. For the same molecule, the molecule was classed as inactive in test [14], in [15] and in [18]. For the same molecule, in test [12], the AC50 was 0.224 µM (active).
